According to PubChem BioAssay AID1950 (The Scripps Research Institute Molecular Screening Center, 2009):
Among all 300,000 compounds or so, about 1,000 (0.33%) were called active. This is one part of a sample in which actives are shown more often than they occur. No stated cut-off is given here; in the data, active means inhibition above about 28%; inactive means the rest.

The molecules below were run on EBNA-1 (Epstein-Barr virus nuclear antigen 1), Human herpesvirus 4 (assay: blockers of EBV EBNA-1 binding to DNA – biochemical, fluorescence polarization, primary screen (AID 1950)). Conditions: EBNA-1 DNA binding, at 14.8 µM, hits give high values.

inhibition, active:
COc1ccc(NC(=O)NCc2ccc3c(c2)OCO3)c(OC)c1 71.6%
O=C(OCC1O[C@@H](OC(=O)c2cc(O)c(O)c(O)c2)[C@@H](OC(=O)c2cc(O)c(O)c(O)c2)[C@@H](OC(=O)c2cc(O)c(O)c(O)c2)[C@@H]1OC(=O)c1cc(O)c(O)c(O)c1)c1cc(O)c(O)c(O)c1 (some centres not stated) 36.5%
Nc1nnc(SCC(=O)Nc2ccc3nc(SCC(=O)Nc4ccccc4)sc3c2)s1 45.6%
CCOc1ccc(OCC)c(NC(=O)C(NS(=O)(=O)c2ccc3c(c2)oc(=O)n3C)C(C)C)c1 (configuration not stated) 38%
Cc1ccc(O)c(/C=N/NC(=O)COc2ccc3c(C)cc(=O)oc3c2)c1 27.9%
COc1ccc(C(=O)CSc2nnc(NC(=O)C3CC(=O)N(c4cccc(OC)c4)C3)s2)cc1 (configuration not stated) 51.4%
CCOC(=O)c1ccc(NC(=O)C2CC(=O)Nc3nc4ccccc4n32)cc1 (configuration not stated) 30.4%
Nc1ccc(S(=O)(=O)Nc2nccc(/C=C/c3ccc(Br)s3)n2)cc1 40.2%
COc1ccc(-c2ccc(Nc3ccc(S(=O)(=O)N4CCCC4)cc3)nn2)cc1OC 61.7%
CN(C)c1ccc(N/C=C/C(=O)C(F)(F)F)cc1 173%
CCOc1cccc(SCc2noc(C(=O)NC(C)C)c2C(=O)O)c1 29.7%
Cc1ccc(C(=O)NNC(=O)c2cc3cc4ccccc4nc3s2)cc1 66.7%
C/C(=N\N=C(N)N)c1ccc(Cl)cc1 39.1%
CCC(=O)Nc1ccc(C(=O)Nc2ccc3c(c2)C(=O)N(CC2CCCO2)C3=O)cc1 (configuration not stated) 57.9%
Cc1ccc(-c2nc(SCC(=O)Nc3ccccc3OC(F)F)c3c(C)c(C(=O)O)sc3n2)cc1 29.7%
CCOc1cccc(NC(=O)Cn2nc(-c3ccc4c(c3)OCCO4)ccc2=O)c1 35%
O=C(Nc1cccc(NC(=O)c2ccc(Br)cc2)c1)c1ccccc1 28.3%
COc1ccc(-c2nonc2NC(=O)c2oc3ccc(F)cc3c2C)cc1OC 34.8%

inhibition, inactive:
CCC(=O)Nc1ccc(S(=O)(=O)NCC2CCCO2)cc1 (configuration not stated) 4.88%
COc1cccc(NC(=O)CCNS(=O)(=O)c2ccc3c(c2)oc(=O)n3C)c1 -10.5%
NC(=O)C(Cc1ccccc1)NC(=O)C12CC3CC(CC(C3)C1)C2 (configuration not stated) 3.55%
C=CCOC(=O)C1=C[C@H](c2ccc(Br)cc2)C[C@H](OCCCCO)O1 8.07%
COc1ccc(C)cc1NC(=O)NCCCCc1ccccc1 2.71%
CC(=O)N(C)c1ccc(NC(=O)C(F)(F)F)cc1 -11.5%
CCN(CC)c1ccc2cc(C(N)=O)/c(=N\NC(=O)c3ccncc3)oc2c1 9.01%
COc1ccc(CCn2c(NN=C3CCCC3)nc3c2c(=O)[nH]c(=O)n3C)cc1 1.13%
NC(=O)Cn1nc([N+](=O)[O-])nc1Oc1ccc(Br)cc1 4.94%
CCOc1ccc(S(=O)(=O)N2CCN=C2Cc2ccccc2)cc1C 4.47%
CC(=O)C1=C(O)C(=O)N(c2ccc(Br)cc2)C1c1ccc([N+](=O)[O-])cc1 (configuration not stated) -5.58%
CCOc1cc(C2C(C(=O)c3ccco3)=C(O)C(=O)N2Cc2ccccc2)ccc1O (configuration not stated) 1.15%
CCN(CC(=O)Nc1c(F)cccc1F)C(=O)CN1c2cccc3cccc(c23)S1(=O)=O -4.49%
O=[N+]([O-])c1cccc(S(=O)(=O)N2CCCCCC2)c1 1.71%
O=C(CN1CCSCC1)N/N=C/c1ccc(F)cc1 10.8%
O=C(Nc1ccc(C2CC2(Cl)Cl)cc1)c1cccc([N+](=O)[O-])c1 (configuration not stated) -4.52%
CC(=O)c1cc(-c2ccccc2)[nH]c1N1CCCC1 -8.66%
COc1ccc2[nH]c3nc(SCC(=O)NC4CC4)nnc3c2c1 -0.29%
CCN(CC)S(=O)(=O)c1ccc(NC(=O)CN(c2cccc(F)c2)S(C)(=O)=O)cc1 -22.3%
CC(Sc1nc2c([nH]c3ccccc32)c(=O)n1C)c1ccccc1 (configuration not stated) 13.4%
COC(=O)c1ccccc1NC(=O)CSc1nc2c(c(=O)[nH]1)CCC2 -3.59%
CC(CCN1CCN=C1N(C)C)c1ccccc1 (configuration not stated) -6.72%
COc1ccc(-c2cc(=O)oc3cc(OCC(=O)N(C)C4CCS(=O)(=O)C4)ccc23)cc1 (configuration not stated) -3.28%
O=C(CCS(=O)(=O)c1ccccc1)NC1CCCC1 -3.67%
N#Cc1c(NC(=O)CCCl)sc2c1CCCCC2 -14.9%
COc1ccc(S(=O)(=O)Nc2ccc(S(=O)(=O)N3CCCCC3)cc2)cc1OC -12.3%
Nc1cc(N)nc(SCc2cccc(F)c2)n1 -19.7%
COc1ccccc1C(=O)COC(=O)CNS(=O)(=O)c1ccc(NC(C)=O)cc1 0.54%
O=C(Nc1cccc(NC(=O)c2cccc(F)c2)c1)c1ccccc1 -2.13%
NC(=O)c1ccc(NC(=O)COC(=O)c2ccc([N+](=O)[O-])cc2)cc1 7.68%
CN1CCN(CC(=O)C23CC4CC(CC(C4)C2)C3)CC1 -0.65%
CCOC(=O)C1=C(C)Nc2nc3ccccc3n2C1c1cccs1 (configuration not stated) 3.55%
COc1cc(NC(=O)CN(C)S(=O)(=O)c2ccc3nc(C)sc3c2)cc(OC)c1 1.78%
O=C(CCC(=O)OCc1cccc(C(=O)Oc2ccccc2)c1)Nc1cccc2ccccc12 0.44%
CC(=O)N1CCCc2cc(S(=O)(=O)N3CCCC(C(=O)N4CCN(c5cccc(Cl)c5)CC4)C3)ccc21 (configuration not stated) -6.48%
C=CCN(c1ccc(Cl)cc1)S(=O)(=O)c1cccc(C(=O)OCC(=O)N(C)C)c1 11.1%
CC(=O)Nc1ccc(S(=O)(=O)Nc2nccc(/C=C/c3ccccc3F)n2)cc1 3.71%
CCc1c(C)nc2ncnn2c1N1CCC(C(=O)NCc2ccc3c(c2)OCO3)CC1 7.74%
O=c1o[nH]c(-c2ccccc2)c1N=Nc1c(F)cccc1Cl -1.23%
O=C1CC(Cc2ccc(Cl)cc2)C(=O)N1c1cc(Cl)ccn1 (configuration not stated) -3.65%
CC1CCCN(S(=O)(=O)c2ccc(-c3ccc(=O)[nH]n3)o2)C1 (configuration not stated) -20.5%
Cc1cccc(-n2c(=O)c3c(C)c(C)sc3n(CC(N)=O)c2=O)c1 -0.9%
CCCn1nnnc1NCc1ccc(CC)cc1 10.3%
CCN(CC)Cc1csc2ccc(Br)cc12 5.3%
CCCCNC(=O)CSc1nc2ccc(NC(=O)CSc3nnc(N)s3)cc2s1 6.23%
Cc1cc(C)cc(NC(=O)NCc2ccccn2)c1 -7.86%
Cc1[nH]c(C)c(S(=O)(=O)N2CCC(C)CC2)c1C(=O)N1CCCC1 14.2%
CCc1nonc1NC(=O)c1oc2ccc(Cl)cc2c1C 7.96%
CC(C)OC(=O)c1ccc(COc2ccc3ccc(=O)oc3c2)o1 0.87%
Cn1c(-c2ccc(F)cc2)cnc1SCC(=O)NCc1ccco1 3.48%
Cc1cccc(N=Nc2c(C)[nH]n(-c3ccccc3)c2=O)c1 -10.4%
COc1ccc(N(C)C(=O)C2CCN(S(=O)(=O)c3cccc4nsnc34)CC2)cc1 -5.5%
O=C(CC(=O)N/N=C\c1cccc(Cl)c1Cl)NCc1ccccc1 0.69%
Cc1cc(OCC(=O)NCC(O)c2ccccc2)c2c(C)c(C)c(=O)oc2c1 (configuration not stated) 3.74%
Cc1nonc1NC(=O)c1oc2ccccc2c1C 1.17%
Cc1ccc2c(c1)C(O)(CC(=O)c1cccc(-n3cccc3)c1)C(=O)N2 (configuration not stated) 2.62%
COc1ccc(S(=O)(=O)NC(C)C(=O)N2CCCCCC2)cc1 (configuration not stated) 2.58%
O=C(CN1CCCCC1)N1c2ccccc2Sc2ccc(C(F)(F)F)cc21 -8.22%
O=C(C1CCC1)N1CCc2cc(S(=O)(=O)NCc3cccnc3)ccc21 8.39%
O=C(N/N=C/c1ccc(O)cc1)/C(=C/c1ccc([N+](=O)[O-])cc1)NC(=O)c1ccccc1 11.3%
Cc1cccc(NC(=O)NC2(C)CCS(=O)(=O)C2)c1 (configuration not stated) -12.1%
COc1ccc(Cc2nnc(NC(=O)c3ccc(OC)cc3OC)s2)cc1 -11.6%
Cc1sc2c(c1C)c(=O)n(-c1ccccc1)c(=O)n2CC(=O)NCC1CCCO1 (configuration not stated) 1.39%
O=[N+]([O-])c1cc(S(=O)(=O)Nc2cccc(Cl)c2)ccc1N=Nc1c(O)[nH]c2ccccc12 -1.48%
CCC(=O)c1ccc(OC(=O)/C=C/c2cc(OC)c(OC)c(OC)c2)cc1 6.75%
Cc1cc(Nc2ccc(Br)cc2)nc2ccccc12 -8.6%
Cc1ccc(S(=O)(=O)N(CC(O)CN2C(=O)NC(C)(C)C2=O)c2cccc([N+](=O)[O-])c2)cc1 (configuration not stated) -8.62%
Cc1cccc(C(=O)Nc2ccc3c(c2)C(=O)N(CC(C)C)C3=O)c1 -2.99%
COc1ccccc1NC(=O)CSc1nc2sc3c(c2c(=O)n1-c1ccccc1)CCN(C)C3 -6.51%
O=C(CCCn1c(SCC(=O)c2ccccc2)nc2ccccc2c1=O)NCC1CCCO1 (configuration not stated) 1.63%
COc1ccc(-c2nn(-c3ccccc3)cc2/C=C2/SC(=S)N(CCCC(=O)O)C2=O)c(C)c1 5.71%
CN(C)[C@@H]1C(=O)C(C(N)=O)=C(O)[C@@]2(O)C(=O)C3=C(O)c4c(O)ccc(Cl)c4[C@@H](O)[C@H]3C[C@@H]12 14.1%
COc1ccc(NC(=O)C2C3CCC(O3)C2C(=O)O)cc1OC (configuration not stated) 5.36%
CSc1nnc(SCc2nc3sc(C(=O)O)c(C)c3c(=O)[nH]2)s1 4.86%
